{"source": "PubChem BioAssay (NCATS)", "note": "Values joined by “and” are separate entries in the source; they are usually repeats but may differ in a detail not shown here. Identical values can stand only once. Results filed as inconclusive are left out. Entries that show only a call come without a potency. Active and inactive are the calls of the source. Calls come from the whole dose curve; as a rule, active = well fitted cell-killing curve with a large enough effect; inconclusive = small, poorly fitted or top-dose-only effect; inactive = flat fitted curve, though single readings scatter. Potency is the fitted concentration of half-maximal effect.", "data": [{"experiment": "Cellular viability qHTS for adrenocortical cancer (ACC) cell line NCI-H295R (AID 1963990); note: nearly all actives have a fitted effect of over 60% in size", "conditions": "CellTiter-Glo ATP luminescence, 48 h; series mostly up to 46.1 µM", "in_short": "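Compound titrations (up to 46 uM final) are applied to NCI-H295R cultures for 48 h at 37C. Viable cell number is estimated by CellTiter-Glo signal, normalised to DMSO and doxorubicin controls.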", "values": [{"smiles": "Nc1c2c(nc3ccccc13)CCCC2", "Potency": "inactive"}, {"smiles": "O=c1[nH]cnc2c1ncn2[C@@H]1O[C@H](CO)[C@@H](O)[C@H]1O", "Potency": "inactive"}, {"smiles": "CCn1cc(C(=O)O)c(=O)c2ccc(C)nc21", "Potency": "inactive"}, {"smiles": "CCCCc1ccc2nc(NC(=O)OC)[nH]c2c1", "Potency": "103 nM (active) and 224 nM (active)"}, {"smiles": "CCN(CC)C(=O)C1CN2CCc3cc(OC)c(OC)cc3C2CC1OC(C)=O", "note": "(stereo not given)", "Potency": "inactive"}, {"smiles": "O=C(CO)N1CCC(c2[nH]nc(-c3ccc(Cl)cc3)c2-c2ccncn2)CC1", "Potency": "inactive"}, {"smiles": "O=C(CCCl)NCc1ccccc1", "Potency": "inactive"}, {"smiles": "CCCCCCCCCCCCCCCC(=O)O", "Potency": "inactive"}, {"smiles": "NC(=O)NC(=O)Cc1ccccc1", "Potency": "inactive"}, {"smiles": "CC1CCN(CCCC(=O)c2ccc(F)cc2)CC1", "Potency": "inactive"}, {"smiles": "CC(C)NCC(O)COc1ccc(CCOCC2CC2)cc1", "note": "(stereo not given)", "Potency": "inactive"}, {"smiles": "CCN(CC)CCN", "Potency": "inactive"}, {"smiles": "CC(C)CCCC(C)CCCC(C)CCCCC(C)CCCC(C)CCCC(C)C", "note": "(stereo not given)", "Potency": "inactive"}, {"smiles": "Nc1ncn([C@H]2C[C@H](O)[C@@H](CO)O2)c(=O)n1", "Potency": "inactive"}, {"smiles": "CC(=O)OC[C@H]1O[C@@H](OC(C)=O)[C@H](OC(C)=O)[C@@H]1OC(C)=O", "Potency": "inactive"}, {"smiles": "O=c1[nH]c(=O)n([C@H]2C[C@H](O)[C@@H](CO)O2)cc1Br", "Potency": "inactive"}, {"smiles": "CCN(CC)CC(=O)Oc1ccc(NC(C)=O)cc1", "Potency": "inactive"}, {"smiles": "O=C(Nc1ccc(Cl)cc1)Nc1ccc(Cl)c(Cl)c1", "Potency": "4.11 µM (active)"}, {"smiles": "CCCC(=O)O[C@]1(C(=O)CO)CC[C@H]2[C@@H]3CCC4=CC(=O)CC[C@]4(C)[C@H]3[C@@H](O)C[C@@]21C", "Potency": "inactive"}, {"smiles": "CC1CCc2cc(F)cc3c(=O)c(C(=O)O)cn1c23", "note": "(stereo not given)", "Potency": "inactive"}]}]}
